# Measurements taken from the supplement of paper PMC11732987, “Enantioselective OTUD7B fragment discovery through chemoproteomics screening and high-throughput optimisation” (Communications Chemistry, 2025).
# A number with no mark means an inactive call.
# Legend:
# Experiment in all cases: log2 ratio of Biotin-Ahx-Ub-VS probe labelling (fragment/DMSO); higher = less target engagement (more negative = stronger competition), active = hit call of the paper (q ≤ 0.05, log2 ratio ≤ -1)
# Details in all cases: compound concentration: 200 uM; treatment time: 3 h
# [1] = target: T1, OTUD6B (UniProt Q8N6M0)
# T1 sequence (whole entry): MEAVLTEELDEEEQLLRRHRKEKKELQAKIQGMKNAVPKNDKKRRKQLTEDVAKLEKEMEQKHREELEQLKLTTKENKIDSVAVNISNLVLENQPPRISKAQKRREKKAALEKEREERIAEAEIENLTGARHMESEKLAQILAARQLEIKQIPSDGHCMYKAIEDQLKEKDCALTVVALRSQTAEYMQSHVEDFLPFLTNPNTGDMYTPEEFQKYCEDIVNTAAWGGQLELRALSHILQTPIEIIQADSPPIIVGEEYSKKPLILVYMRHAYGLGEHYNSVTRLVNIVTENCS
# Method in brief: (§1)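 Fragment (200 µM) or vehicle was incubated for 3 h with triplicate HEK293T lysate samples of 495 µg, which were then treated with Biotin-Ahx-Ub-VS at 0.5 µM final for 1 h. Labelled DUBs were enriched on NeutrAvidin, digested with LysC and trypsin, and analysed by diaPASEF LC-MS/MS. Values are average log2 fragment/vehicle ratios from an unpaired t-test on global-median-normalised Spectronaut label-free quantities, using proteins with ≥2 unique peptides.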
# [2] = target: T2, OTUD7B (UniProt Q6GQQ9)
# T2 sequence (whole entry): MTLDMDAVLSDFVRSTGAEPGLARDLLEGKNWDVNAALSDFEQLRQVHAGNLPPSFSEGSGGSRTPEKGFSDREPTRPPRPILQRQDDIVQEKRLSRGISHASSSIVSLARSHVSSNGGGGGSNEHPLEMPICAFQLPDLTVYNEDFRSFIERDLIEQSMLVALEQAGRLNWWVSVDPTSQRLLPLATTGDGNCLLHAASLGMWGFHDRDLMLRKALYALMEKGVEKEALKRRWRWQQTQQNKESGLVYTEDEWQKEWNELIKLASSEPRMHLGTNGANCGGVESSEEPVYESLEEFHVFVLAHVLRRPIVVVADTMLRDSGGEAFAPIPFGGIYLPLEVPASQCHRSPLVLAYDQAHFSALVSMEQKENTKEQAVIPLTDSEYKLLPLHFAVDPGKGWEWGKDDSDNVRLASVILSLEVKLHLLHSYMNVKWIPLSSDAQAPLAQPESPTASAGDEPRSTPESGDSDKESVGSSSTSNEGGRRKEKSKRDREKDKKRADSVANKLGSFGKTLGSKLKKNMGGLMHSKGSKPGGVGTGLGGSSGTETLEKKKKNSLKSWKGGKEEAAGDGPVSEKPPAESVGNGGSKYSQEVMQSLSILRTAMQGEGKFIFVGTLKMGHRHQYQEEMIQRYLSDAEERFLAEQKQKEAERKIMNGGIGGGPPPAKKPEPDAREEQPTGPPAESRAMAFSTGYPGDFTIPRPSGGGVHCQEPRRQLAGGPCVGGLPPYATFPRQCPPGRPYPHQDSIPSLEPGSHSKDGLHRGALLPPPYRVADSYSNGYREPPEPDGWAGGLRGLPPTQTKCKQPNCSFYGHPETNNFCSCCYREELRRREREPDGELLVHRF
# Method in brief: as §1
# [3] = target: PRPF8 (UniProt Q6P2Q9)
# Method in brief: as §1
# [4] = target: T3, PSMD7 (UniProt P51665)
# T3 sequence (whole entry): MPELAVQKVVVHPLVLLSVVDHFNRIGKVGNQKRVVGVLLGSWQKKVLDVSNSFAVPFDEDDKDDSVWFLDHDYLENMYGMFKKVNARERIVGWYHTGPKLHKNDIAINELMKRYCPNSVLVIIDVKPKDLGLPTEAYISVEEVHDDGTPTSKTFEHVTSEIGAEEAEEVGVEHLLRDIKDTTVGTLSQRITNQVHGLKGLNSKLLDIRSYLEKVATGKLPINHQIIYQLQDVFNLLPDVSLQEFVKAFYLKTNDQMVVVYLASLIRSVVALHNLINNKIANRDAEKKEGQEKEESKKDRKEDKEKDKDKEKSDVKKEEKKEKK
# Method in brief: as §1
# [5] = target: UCHL1 (UniProt P09936)
# Sequence of UCHL1 (P09936 whole entry, looked up): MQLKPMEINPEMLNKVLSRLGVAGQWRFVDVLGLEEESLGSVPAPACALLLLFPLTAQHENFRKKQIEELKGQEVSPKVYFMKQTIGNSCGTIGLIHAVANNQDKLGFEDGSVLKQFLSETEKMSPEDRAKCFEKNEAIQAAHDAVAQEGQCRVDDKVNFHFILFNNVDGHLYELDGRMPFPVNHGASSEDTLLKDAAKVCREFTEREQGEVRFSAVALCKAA
# Method in brief: as §1
# [6] = target: T4, UCHL3 (UniProt P15374)
# T4 sequence (whole entry): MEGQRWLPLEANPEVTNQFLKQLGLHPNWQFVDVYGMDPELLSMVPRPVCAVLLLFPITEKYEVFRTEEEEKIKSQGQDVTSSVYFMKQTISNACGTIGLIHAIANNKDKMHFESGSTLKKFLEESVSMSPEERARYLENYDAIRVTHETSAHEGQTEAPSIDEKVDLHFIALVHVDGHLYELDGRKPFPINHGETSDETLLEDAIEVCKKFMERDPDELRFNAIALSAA
# Method in brief: as §1
# [7] = target: T5, UCHL5 (UniProt Q9Y5K5)
# T5 sequence (whole entry): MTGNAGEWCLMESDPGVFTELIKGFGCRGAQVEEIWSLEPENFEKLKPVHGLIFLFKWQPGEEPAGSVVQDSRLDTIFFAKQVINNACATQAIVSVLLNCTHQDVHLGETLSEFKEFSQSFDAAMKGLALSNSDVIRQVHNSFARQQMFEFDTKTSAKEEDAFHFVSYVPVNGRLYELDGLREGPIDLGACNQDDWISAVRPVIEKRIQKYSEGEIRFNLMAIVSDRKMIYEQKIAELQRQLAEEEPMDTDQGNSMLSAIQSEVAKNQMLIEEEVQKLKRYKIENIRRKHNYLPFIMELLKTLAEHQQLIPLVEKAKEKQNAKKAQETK
# Method in brief: as §1
# [8] = target: USP10 (UniProt Q14694)
# Sequence of USP10 (Q14694 whole entry): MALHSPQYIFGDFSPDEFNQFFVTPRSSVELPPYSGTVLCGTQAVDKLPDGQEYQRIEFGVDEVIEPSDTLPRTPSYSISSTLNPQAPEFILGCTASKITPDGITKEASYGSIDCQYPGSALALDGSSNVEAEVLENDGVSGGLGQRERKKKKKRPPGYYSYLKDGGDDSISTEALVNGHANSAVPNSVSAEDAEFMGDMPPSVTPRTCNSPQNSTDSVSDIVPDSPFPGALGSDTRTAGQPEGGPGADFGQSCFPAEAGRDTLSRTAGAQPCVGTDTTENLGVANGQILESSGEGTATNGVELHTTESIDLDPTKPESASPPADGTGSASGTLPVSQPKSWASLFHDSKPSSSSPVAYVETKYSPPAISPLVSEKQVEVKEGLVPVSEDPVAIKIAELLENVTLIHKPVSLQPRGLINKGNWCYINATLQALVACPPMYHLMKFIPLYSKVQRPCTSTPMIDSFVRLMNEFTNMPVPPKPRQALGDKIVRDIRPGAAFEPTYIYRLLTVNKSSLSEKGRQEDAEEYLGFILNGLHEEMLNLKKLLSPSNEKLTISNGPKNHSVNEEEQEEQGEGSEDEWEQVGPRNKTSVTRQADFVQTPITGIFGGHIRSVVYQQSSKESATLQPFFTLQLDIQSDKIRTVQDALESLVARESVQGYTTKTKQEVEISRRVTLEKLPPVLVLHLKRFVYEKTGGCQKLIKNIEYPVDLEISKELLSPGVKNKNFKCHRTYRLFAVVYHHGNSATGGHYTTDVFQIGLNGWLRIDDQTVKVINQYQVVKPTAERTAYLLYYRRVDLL
# Method in brief: as §1
# [9] = target: T6, USP15 (UniProt Q9Y4E8)
# T6 sequence (whole entry): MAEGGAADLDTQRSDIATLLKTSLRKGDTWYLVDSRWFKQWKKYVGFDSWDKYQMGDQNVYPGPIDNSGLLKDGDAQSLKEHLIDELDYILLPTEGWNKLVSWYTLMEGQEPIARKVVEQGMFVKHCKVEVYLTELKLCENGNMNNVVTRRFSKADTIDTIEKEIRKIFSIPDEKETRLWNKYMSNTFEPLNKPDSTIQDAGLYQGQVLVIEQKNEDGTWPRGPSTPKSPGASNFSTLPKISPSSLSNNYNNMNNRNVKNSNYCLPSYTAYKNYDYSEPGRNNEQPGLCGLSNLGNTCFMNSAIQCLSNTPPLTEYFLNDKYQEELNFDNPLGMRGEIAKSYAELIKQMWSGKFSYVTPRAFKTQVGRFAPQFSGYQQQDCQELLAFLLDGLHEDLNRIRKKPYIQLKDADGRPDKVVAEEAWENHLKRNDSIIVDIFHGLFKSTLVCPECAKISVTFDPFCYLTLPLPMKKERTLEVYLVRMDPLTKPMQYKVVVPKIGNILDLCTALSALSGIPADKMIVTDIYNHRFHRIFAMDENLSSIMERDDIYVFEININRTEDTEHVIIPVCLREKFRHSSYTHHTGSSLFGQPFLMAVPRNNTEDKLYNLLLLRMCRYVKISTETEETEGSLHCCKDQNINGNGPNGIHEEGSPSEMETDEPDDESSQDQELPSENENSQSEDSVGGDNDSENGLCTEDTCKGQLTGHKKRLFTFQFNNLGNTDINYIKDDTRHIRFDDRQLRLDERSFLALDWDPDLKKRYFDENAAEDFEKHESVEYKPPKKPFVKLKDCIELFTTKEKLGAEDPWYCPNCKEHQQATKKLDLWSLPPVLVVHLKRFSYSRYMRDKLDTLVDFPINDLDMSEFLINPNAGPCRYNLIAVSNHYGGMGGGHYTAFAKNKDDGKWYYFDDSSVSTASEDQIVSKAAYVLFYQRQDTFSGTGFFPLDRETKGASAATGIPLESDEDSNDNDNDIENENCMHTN
# Method in brief: as §1
# [10] = target: USP16 (UniProt Q9Y5T5)
# Sequence of USP16 (Q9Y5T5 whole entry, looked up): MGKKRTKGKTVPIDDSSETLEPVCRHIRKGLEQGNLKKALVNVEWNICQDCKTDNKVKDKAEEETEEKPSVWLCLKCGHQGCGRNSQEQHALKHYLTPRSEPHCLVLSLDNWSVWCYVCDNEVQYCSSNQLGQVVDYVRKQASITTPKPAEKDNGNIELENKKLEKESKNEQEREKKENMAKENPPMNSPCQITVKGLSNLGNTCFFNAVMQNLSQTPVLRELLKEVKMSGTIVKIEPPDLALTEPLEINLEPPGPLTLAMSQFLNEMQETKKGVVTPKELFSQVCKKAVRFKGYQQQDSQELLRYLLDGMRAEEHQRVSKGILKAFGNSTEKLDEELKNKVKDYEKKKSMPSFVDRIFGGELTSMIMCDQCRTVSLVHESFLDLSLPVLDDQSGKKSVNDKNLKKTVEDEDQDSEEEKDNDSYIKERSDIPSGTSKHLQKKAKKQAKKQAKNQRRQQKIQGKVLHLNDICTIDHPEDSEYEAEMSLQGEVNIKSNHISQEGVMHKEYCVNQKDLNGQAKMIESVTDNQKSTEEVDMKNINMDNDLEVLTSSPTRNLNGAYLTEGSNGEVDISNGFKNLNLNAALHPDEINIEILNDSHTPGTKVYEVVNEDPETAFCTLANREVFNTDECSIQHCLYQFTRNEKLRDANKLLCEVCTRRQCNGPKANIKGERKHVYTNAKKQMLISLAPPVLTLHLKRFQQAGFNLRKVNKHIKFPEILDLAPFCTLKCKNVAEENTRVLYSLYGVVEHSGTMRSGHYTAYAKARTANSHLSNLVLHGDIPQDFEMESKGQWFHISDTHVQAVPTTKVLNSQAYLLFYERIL
# Method in brief: as §1
structure (smiles),measurement,setting,value
Cl.O=C(CCl)NCc1cc2c(nc1O)CCCC2,log2 ratio of Biotin-Ahx-Ub-VS probe labelling,[1],-0.123
same,log2 ratio of Biotin-Ahx-Ub-VS probe labelling,[2],-0.66
same,log2 ratio of Biotin-Ahx-Ub-VS probe labelling,[3],-0.141
same,log2 ratio of Biotin-Ahx-Ub-VS probe labelling,[4],-0.244
same,log2 ratio of Biotin-Ahx-Ub-VS probe labelling,[5],-1.64 (active)
same,log2 ratio of Biotin-Ahx-Ub-VS probe labelling,[6],0.175
same,log2 ratio of Biotin-Ahx-Ub-VS probe labelling,[7],-0.407
same,log2 ratio of Biotin-Ahx-Ub-VS probe labelling,[8],-0.083
same,log2 ratio of Biotin-Ahx-Ub-VS probe labelling,[9],-0.148
same,log2 ratio of Biotin-Ahx-Ub-VS probe labelling,[10],-0.389
